Results reported in PubChem BioAssay (NCI).
Values joined by “and” are separate entries in the source; they are usually repeats but may differ in a detail not shown here. Equal values may be shown once. This is part of a sample that, as a whole, favours compounds with a hit. Of some 79,000 tested, about 15% had one in any assay. Unmarked numbers belong to inactive results. Active and inactive are the calls of the source. Cut-off read from the data, not from the text of the source: active = growth inhibition above about 70%; inactive = the rest.

Legend:
[1] = NCI Yeast Anticancer Drug Screen. Data for the rad50 strain (AID 155);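 note: 0% = growth of vehicle-only cultures of the same strain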; details: S. cerevisiae rad50 strain growth inhibition; at 50.0 µM; stronger effect = higher value
Procedure, shortened: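 Inhibition values express reduced yeast growth in compound-treated cultures relative to vehicle-treated controls.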

[2] = NCI Yeast Anticancer Drug Screen. Data for the mec2-1 strain (AID 157); details: S. cerevisiae mec2-1 strain, at 50.0 µM, stronger effect = higher value
Procedure, shortened: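 Cells of the genetically defined mec2-1 yeast strain are incubated with test compound. Inhibition of growth is calculated against vehicle-treated controls.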

[3] = NCI Yeast Anticancer Drug Screen. Data for the sgs1 mgt1 strain (AID 161);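 note: 0% = growth of cultures given vehicle only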; details: S. cerevisiae sgs1 mgt1 strain, at 50.0 µM, stronger effect = higher value
Procedure, shortened: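 Genetically altered yeast, compound exposure, growth inhibition relative to vehicle.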

[4] = NCI Yeast Anticancer Drug Screen. Data for the cln2 rad14 strain (AID 165);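 note: 0% = growth equal to vehicle treated cultures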; details: S. cerevisiae cln2 rad14 strain, at 50.0 µM, stronger effect = higher value
Procedure, shortened: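 The screen exposed genetically defined yeast (cln2 rad14) to test compounds and scored growth inhibition relative to vehicle-treated controls.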

[5] = NCI Yeast Anticancer Drug Screen. Data for the bub3 strain (AID 167); details: S. cerevisiae bub3 mutant strain, at 50.0 µM, stronger effect = higher value
Procedure, shortened: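 Steps: expose the mutant yeast strain to compound; grow alongside vehicle-treated cultures; measure growth; express inhibition against the vehicle cultures.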

[6] = NCI Yeast Anticancer Drug Screen. Data for the mlh1 rad18 strain (AID 175); details: S. cerevisiae mlh1 rad18 strain growth inhibition; at 50.0 µM; stronger effect = higher value
Procedure, shortened: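 Compound-treated yeast growth, normalised to vehicle controls. Strain bears defined DNA repair mutations.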

Compound	growth inhibition [1]	growth inhibition [2]	growth inhibition [3]	growth inhibition [4]	growth inhibition [5]	growth inhibition [6]
c1ccc(C2=NCN3CC23c2ccccc2)cc1 (centres undefined)	-3.6%	2.2%	14.4%	13.4%	-48.8%	3.45%
N#Cc1cccc([N+](=O)[O-])c1	-17.7%	0.3%	-26.6%	30.8%	-9.7%	-18.9%
C1=C\CCC2SC2CC/1 (centres undefined)	2.1%	-16.9%	-5.95%	-14.6%	12.4%	-7.5%
CC(=O)Oc1ccc([As](=O)(O)O)cc1	5.55%	-7.75%	3.75%	-11.8%	10.4%	1.05%
O=C(OCc1nc2ccccn2c1[N+](=O)[O-])N(CCCl)CCCl	-42.6%	-21.5%	-35.6%	-10.8%	16.9%	-46%
Cc1csc(CP(=O)(OC(C)C)OC(C)C)n1	-22.6%	-47%	-21.6%	-13.2%	3.35%	-5.8%
CC(=O)Nc1ccc(NN=O)cn1	40.9%	4.7%	-15.9%	-7.95%	-37.8%	12.2%
CCOP(=O)(OCC)C(C)(C)OC(=O)NC(F)(F)F	-18.7%	-15.2%	-2.25%	5.25%	-10.1%	3%
CCCCCCCCOC(=O)c1ccccc1C(=O)OCCCCCCCC	-0.95%	-3.35%	18.6%	9.25%	-3.95%	-5.5%
O=C(OCCOc1ccccc1)C(Cl)(Cl)Cl	-6.05%	-7.1%	10.6%	-8.8%	12.3%	3.25%
CCC[CH2][Sn]([CH2]C)([CH2]C)[CH2]C	40.4%	17.8%	35.7%	15.8%	20.9%	31.3%
CN(C)C(=O)Oc1c(Cl)cc(S(=O)(=O)F)cc1Cl	26.4%	0.8%	12.7%	12.8%	2.65%	12.4%
COC(=O)[C@H]1[C@@H](O)[C@@]2(O)c3c(OC)cc(OC)cc3O[C@@]2(c2ccc3c(c2)OCO3)[C@@H]1c1ccccc1	89% (active)	92.5% (active)	91% (active)	90.2% (active)	88.2% (active)	92.2% (active)
Cc1cc(N(CCCl)CCCl)ccc1C=Nc1ccccc1F	8.3%	-5.4%	3.6%	-40.4%	6.85%	0.5%
CN(C)c1ccc(N=[N+]=[N-])cc1	3.05%	11%	10.3%	-74.8%	-6.45%	8.15%
O=P(O)(O)SP(=O)(O)O.[Co]	22.2%	6.9%	11.2%	-8.9%	-12.8%	14.2%
c1ccc(-c2ccc[n+](CCC[n+]3cccc(-c4ccccn4)c3)c2)nc1	2.9%	2.45%	-15.2%	-8.45%	-5.75%	6.25%
NC(=O)COc1ccc([As]=O)cc1 (centres undefined)	-1.9%	-14.9%	-11.9%	-48.8%	-33.3%	-15.8%
C[N+](C)(C)CC(=O)O	-4.3% and -7.25%	-10.6% and 10.3%	-20.4% and -6%	10.8% and -11.2%	-29.2% and 3.4%	-2.65% and -7%
